What all share (test): PBM binding z-score (relative to random genomic background probes); higher = stronger binding; sequences stand for … in GC…GCGATTGACAGCGTAGAATGAAGG
Assay [1] deals with PPARg:RXRa DBDmut IVT, anti-RXR (DBD mutation: RXRa K156A/R161A, NR concentration 270 nM, RXRa partner concentration 90 nM). An outline of the steps: (§1)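 Ligand-free nuclear receptor dimers were applied to custom Agilent 4×180K protein-binding microarrays whose double-stranded probes carried direct-repeat seeds, single-nucleotide variants, half-site ablations and random human genomic background sequences in 34-nt variable regions. Incubation lasted 1 h. Binding z-scores were computed against the random background probes from regression-normalized fluorescence.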

For assay [2], the system named is PPARg:RXRa IVT, anti-PPARg (NR concentration 270 nM, RXRa partner concentration 90 nM). The method in brief: as §1
In assay [3] the test system is PPARg DBDmut:RXRa IVT, anti-PPARg (DBD mutation: PPARg1 K132A/R137A, NR concentration 270 nM, RXRa partner concentration 90 nM). An outline of the steps:
as §1

In assay [4] the test system is PPARg DBDmut IVT, anti-PPARg (DBD mutation: PPARg1 K132A/R137A, NR concentration 270 nM). An outline of the steps: as §1
Assay [5] deals with PPARg homodimer (NR concentration 180 nM). An outline of the steps:
as §1

Assay [6] relates to PXR:RXRa (NR concentration 270 nM, RXRa partner concentration 90 nM). An outline of the steps:
as §1

The subject of assay [7] is PXR homodimer (NR concentration 270 nM). The method in brief:
as §1

The test system of assay [8] is RARa:RXR (NR concentration 270 nM, RXRa partner concentration 90 nM). The method in brief:
as §1

In assay [9] the test system is RARa homodimer (NR concentration 270 nM). An outline of the steps: as §1
Assay [10] deals with RARb:RXRa (NR concentration 270 nM, RXRa partner concentration 90 nM). The method in brief: as §1
The subject of assay [11] is RARb homodimer (NR concentration 270 nM). The method in brief: as §1
The subject of assay [12] is RARg:RXRa (NR concentration 270 nM, RXRa partner concentration 90 nM). The method in brief: as §1
In assay [13] the test system is RARg homodimer (NR concentration 270 nM). The method in brief: as §1
In assay [14] the test system is RXRa DBDmut IVT, anti-RXR (DBD mutation: RXRa K156A/R161A, NR concentration 90 nM). The method in brief:
as §1

Assay [15] has as its system RXRa homodimer (NR concentration 180 nM). An outline of the steps: as §1
Assay [16] concerns THRa:RXRa (NR concentration 90 nM, RXRa partner concentration 90 nM). An outline of the steps:
as §1

The subject of assay [17] is THRa homodimer (NR concentration 90 nM). An outline of the steps: as §1
Assay [18] concerns VDR homodimer (NR concentration 270 nM). The method in brief:
as §1

The text below walks through data of the supplement of paper PMC6555819.

With AGAACGAGGGTAATGAGTTGATAGCACGGGTGGC, the PBM binding z-score is 1.74 in assay [1]; 1.31 in assay [2]; -0.702 in assay [3]; -0.588 in assay [4]; -0.465 in [5]; 0.134 in assay [6]. Also, the PBM binding z-score in assay [7] was 1.17; in assay [8] it was -0.279; in [9], -0.76; in assay [10], 0.509; in assay [11], -0.134; in assay [12] it was 0.312. Besides, the PBM binding z-score was 0.371 in [13]; 0.405 in assay [14]; 0.5 in [15]; -0.0331 in [16]; -0.615 in assay [17]; 1.53 in assay [18].
Regarding CCGACTGGGGCAGCAAGGTTACCATACCATCCGG, the PBM binding z-score was 1.54 in assay [1]; 2.54 in assay [2]; -0.529 in assay [3]; -1.62 in assay [4]; 0.27 in assay [5]; 0.264 in assay [6]. For the same sequence, the PBM binding z-score in [7] is -0.339; in assay [8], 0.662; in assay [9], -0.434; in assay [10] it was 1.39; in assay [11] it was 1.52; in assay [12], 0.772. Besides, the PBM binding z-score in assay [13] was 0.82; in assay [14] it was -0.746; in [15] it was 0.706; in assay [16], 1.21; in assay [17] it was 0.373; in assay [18], 0.0128.
Turning to ACTACCAGGCCAAGTTTGGGTCACTCAAACAAAG, the PBM binding z-score in assay [1] was 1.12; in assay [2], 2.04; in [3], 0.0556; in [4], -0.292; in [5], 0.797; in assay [6], 0.921. In addition, the PBM binding z-score in [7] is 0.121; in assay [8], 1.45; in assay [9], 0.491; in assay [10], 2; in assay [11] it was 2.49; in [12] it was 2.52. In addition, the PBM binding z-score was 1.72 in assay [13]; 0.137 in assay [14]; 0.944 in assay [15]; 2.86 in [16]; 1.72 in assay [17]; 0.598 in assay [18].
As for TCTCTGAGGACACGAAAGGTCAGAGCTCGACATC, the PBM binding z-score in assay [1] was determined as 1.67; in [2], 2.12; in [3], 0.453; in assay [4], 1.37; in assay [5], 2.33; in assay [6], 4.09. Further, the PBM binding z-score in assay [7] amounted to 0.562; in assay [8] it was 4.33; in assay [9], 0.907; in assay [10], 4.2; in [11] it was 4.78; in assay [12], 4.77. The PBM binding z-score in assay [13] came to 5.31; in assay [14], 1.55; in [15], 3.99; in assay [16] it was 4.45; in assay [17] it was 4.15; in assay [18] it was 1.21.
As to TGAATGAGGTTATATGATCAGGGAACGTTGCAAA, the PBM binding z-score in [1] worked out at 1.01; in assay [2], 1.63; in assay [3] it was 0.22; in assay [4], 0.825; in [5], 0.489; in [6] it was 1.04. Further, the PBM binding z-score is 0.00293 in assay [7]; 1.77 in [8]; 0.606 in [9]; 1.26 in [10]; 0.492 in assay [11]; 1.64 in [12]. Further, the PBM binding z-score in assay [13] was determined as 0.971; in assay [14], 1.26; in [15], 2.06; in assay [16] it was 1.98; in assay [17] it was 0.364; in assay [18] it was 0.855.
Turning to CCTAGTTGGTCAGGAGGTCACACCCCGGATATGA, the PBM binding z-score came to 1.1 in assay [1]; 3.66 in assay [2]; 0.426 in assay [3]; 0.108 in assay [4]; 3.14 in assay [5]; 4.1 in [6]. Besides, the PBM binding z-score came out at 1.16 in assay [7]; 4.24 in assay [8]; 2.03 in [9]; 3.71 in assay [10]; 4.41 in [11]; 5.03 in assay [12]. Further, the PBM binding z-score stood at 4.13 in [13]; 0.124 in assay [14]; 4.77 in [15]; 3.74 in assay [16]; 2.36 in [17]; 2.96 in assay [18].
With TCTTGTAGAGCAATAGAGGTTAAGAAAGTGCGCT, the PBM binding z-score was 1.71 in assay [1]; 1.36 in assay [2]; -0.0371 in [3]; 0.131 in assay [4]; -0.051 in assay [5]; 2.73 in [6]. Besides, the PBM binding z-score is -0.322 in assay [7]; 1.25 in [8]; -0.851 in assay [9]; 0.425 in [10]; 0.76 in assay [11]; 0.413 in assay [12]. Besides, the PBM binding z-score is 0.158 in assay [13]; -0.107 in assay [14]; 0.858 in assay [15]; 1.76 in [16]; -1.07 in [17]; -0.332 in assay [18].
CGTCAAAGTTCCACTAAGGTAACGTAAAGCACGC: the PBM binding z-score in assay [1] was 0.458; in assay [2], 0.925; in assay [3] it was -0.504; in [4] it was 0.445; in assay [5], 0.404; in [6] it was 0.17. The PBM binding z-score in assay [7] is 0.428; in [8] it was 2.22; in assay [9], 0.139; in assay [10], 0.704; in assay [11] it was 0.376; in assay [12] it was 0.418. In addition, the PBM binding z-score was determined as 0.398 in [13]; 0.475 in [14]; 0.357 in [15]; 4.02 in assay [16]; 1.69 in assay [17]; 0.238 in assay [18].
